Hits are enriched below; roughly 7% of the tested compounds scored in any of these assays.
PLK1 PBD block: qHTS for Inhibitors of PLK1-PDB (polo-like kinase 1 - polo-box domain): Primary Screen; Serine/threonine-protein kinase PLK1 (Homo sapiens), P53350; Plk1 PBD binding of FITC phosphopeptide, fluorescence polarization; Potency, µM, most hits filed as inhibitors; 2.8% of 360,000 active; also: series mostly up to about 57 µM; nearly all actives have a fitted effect of over 65% in size
Target sequence (P53350 whole entry, looked up, the tested form may be a part): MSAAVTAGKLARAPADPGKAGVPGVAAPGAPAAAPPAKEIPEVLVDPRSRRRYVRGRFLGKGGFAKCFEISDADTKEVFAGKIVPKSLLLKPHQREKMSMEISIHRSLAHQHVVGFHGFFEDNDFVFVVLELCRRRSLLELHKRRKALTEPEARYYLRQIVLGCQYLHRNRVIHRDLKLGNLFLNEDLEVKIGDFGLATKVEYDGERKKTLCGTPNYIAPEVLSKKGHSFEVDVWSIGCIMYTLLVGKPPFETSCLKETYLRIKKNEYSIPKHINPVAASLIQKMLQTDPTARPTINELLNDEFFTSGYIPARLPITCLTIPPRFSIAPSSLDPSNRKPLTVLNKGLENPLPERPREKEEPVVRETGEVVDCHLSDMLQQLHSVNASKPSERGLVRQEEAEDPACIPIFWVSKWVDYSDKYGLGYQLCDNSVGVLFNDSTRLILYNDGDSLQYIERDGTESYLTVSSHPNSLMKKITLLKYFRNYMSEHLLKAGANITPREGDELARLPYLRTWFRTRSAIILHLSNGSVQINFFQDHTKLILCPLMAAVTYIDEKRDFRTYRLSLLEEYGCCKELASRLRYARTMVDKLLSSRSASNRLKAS
JMJD2A Tudor inh: qHTS Assay for Inhibitors of JMJD2A-Tudor Domain. AlphaScreen JMJD2A-Tudor / H3K4me3 peptide binding. Potency, µM (series often up to 114 µM), hits mostly inhibitors. 4.4% of 390,000 active. Lysine-specific demethylase 4A (Homo sapiens), O75164; also: nearly all actives have a fitted effect of over 50% in size
BAZ2B block: qHTS Assay for Inhibitors of BAZ2B. AlphaScreen BAZ2B-H3K14Ac peptide displacement. Potency, µM (doses to about 114 µM), most hits filed as inhibitors. Bromodomain adjacent to zinc finger domain protein 2B (Homo sapiens), Q9UIF8. 4.4% of 360,000 active; also: nearly all actives have a fitted effect of over 60% in size
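BAZ2B (50 nM) with biotin-H3(5-23)K14Ac peptide (50 nM) in PBS pH 7.4, 0.01% Tween-20, preformed 30 min, then compound 30 min at room temperature; top concentration 110uM. AlphaScreen streptavidin donor/nickel chelate acceptor beads (10 ug/mL final), 20 min dark, signal read.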
PI5P4K alpha inh: qHTS for Inhibitors of phosphatidylinositol 5-phosphate 4-kinase (PI5P4K). Phosphatidylinositol 5-phosphate 4-kinase type-2 alpha (Homo sapiens), P48426. PI5P4Kalpha enzyme, ADP-Glo luminescence, 60 min; hits give low values. max response, %. 1.2% of 330,000 active; active = max response of -50% or lower; inconclusive = between -30% and -50%; inactive = -30% or higher; also: value at the top dose of about 77 µM
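PI5P4Kalpha ADP-Glo assay; 5 microM ATP final; 60 min RT reaction; HEPES pH 7.4/EGTA/CHAPS, 5% DMSO; controls lacking substrate or enzyme; luminescent end-point.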
KAT2A inh: qHTS Assay for Inhibitors of GCN5L2. Histone acetyltransferase KAT2A (Homo sapiens), Q92830. GCN5L2 HAT assay, ThioGlo1 CoA-SH fluorescence. Potency, µM (series often up to 58.9 µM), hits mostly inhibitors. 0.21% of 390,000 active
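Fluorescence readout, Ex340nm/Em540nm: ThioGlo1 (50uM final) reacts with free CoA thiol released as 20nM GCN5L2 acetylates H3(1-25) peptide (75uM) using acetyl-CoA (70uM). Compound and enzyme sat 15 min beforehand; 20 min room-temperature reaction.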
HP1b binding inh: HTS for Inhibitors of HP1-beta Chromodomain Interactions with Methylated Histone Tails | AlphaScreen HP1-beta / biotin-H3K9me3 peptide binding | Chromobox protein homolog 1 (Homo sapiens), P83916 | AID 540317, 2011 | Potency, µM (titrated, usually from 114 µM), hits mostly inhibitors | 0.56% of 390,000 active; also: nearly all actives have a fitted effect of over 70% in size
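Compound inhibition of the preformed complex between 50 nM HP1-beta and 50 nM biotinylated H3K9me3 peptide was read by AlphaScreen. Buffer was PBS pH 7.4 with 0.01% Tween-20. Incubations ran 30 min at room temperature, with 10 ug/mL donor/acceptor beads.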
Hits are given with their value; – = inactive; ? = inconclusive; · = no result given; [ ] = another dose, or the depositor's remark. Unless noted, calls follow the shape of the dose curve; as a rule, active = well fitted curve in the direction sought with a large enough effect; inconclusive = small, poorly fitted or top-dose-only effect, or another doubt; inactive = no such curve, though single readings can be large; an effect the other way counts as inactive or inconclusive.

SMILES	PLK1 PBD block	JMJD2A Tudor inh	BAZ2B block	PI5P4K alpha inh	KAT2A inh	HP1b binding inh
Cc1ccc(NCc2ccccc2O)c(C)c1	–	?	32µM	–	–	–
Cc1ccc(C(=O)Nc2ccc3c(c2)OCO3)o1	12µM	–[11.4 µM]	–	–	–	–
N#CC1(NC(=O)COC(=O)c2ccccc2[N+](=O)[O-])CCCCC1	–	–	–	–	–	–
O=C(c1cccnc1Cl)N1CCOCC1	19µM	?	·	?	–	–
CCN(c1ccccc1)S(=O)(=O)c1cc(NC(=O)CN2CCN(C)CC2)ccc1Cl	–	0.89µM	·	–	–	?
COc1ccc(N2CCN(C(=O)c3cn(C4CCCC4)c(=O)c4c3c3ccccc3n4C)CC2)cc1	–	14.1µM	?	–	–[0.501 µM]	?
Cc1cccc(NC(=O)c2ccc(-n3cnc4cccnc43)cc2)c1C	·	–	–	·	–	–
CCOc1ccc(NC(=O)c2cnc3sc(N4CCOCC4)nn3c2=O)cc1	·	–	–	·	–	–
COc1ccc(Nc2cc(C)nc(-n3nc(C)cc3C)n2)cc1Cl	·	?	6.31µM	·	–	–
O=C(Cn1cc(CNCc2ccccc2)nn1)Nc1cc(C(F)(F)F)ccc1Cl	·	–	·	·	·	·
CC1CCc2c(sc3[nH]c(=S)n(C)c(=O)c23)C1 (centres undefined)	11µM	?	–	–	–	?
Cc1ccc(C)c(NC(=O)CCC(=O)N/N=C/c2cc([N+](=O)[O-])ccc2O)c1	38µM	–[11.4 µM]	–	–	–	–
C[C@@H]1CN([C@H](C)CO)C(=O)CCCn2nncc2CO[C@H]1CN(C)Cc1cccc(C(F)(F)F)c1	–	·	·	–	·	·
CN1CCN(C2=Nc3ccccc3Sc3ccc(Cl)cc32)CC1	·	·	·	·	–	·
CCOc1cc2c3c(c1)C1(Nc4ccccc4S1)C(=O)N3C(C)(C)CC2C (centres undefined)	–	35µM	28µM	·	–	?
CC1(C)OC2C(CO)OC(n3cnc4c(=S)nc[nH]c43)C2O1 (centres undefined)	–	?	50µM	–	–	?
CCOc1cccc(C2/C(=C(/O)c3ccc4c(c3)CC(C)O4)C(=O)C(=O)N2Cc2ccncc2)c1 (centres undefined)	–	22µM	–	–	–	–
Nc1cccnc1Sc1ccc([N+](=O)[O-])cn1	?	1.6µM	–	–	–	–
O=C(NCC1CCCCC1)c1[nH]c(C(F)(F)F)nc1-c1ccccc1	–	·	·	–	·	·
CCOC(=O)c1[nH]c(=S)[nH]c1C	?	5µM	·	–	·	–
O=C(COC(=O)COc1ccccc1)NCc1ccco1	–	–	–	–	–	–
COc1ccc(N2CCN(C(=O)c3cc4c(-c5cccc(OC)c5)nn(C)c4s3)CC2)cc1	27µM	40µM	25µM	–	–	?
CCOCCCn1c(=S)[nH]c2cc(C(=O)N3CCC(C(N)=O)(N4CCCCC4)CC3)ccc2c1=O	–	22.4µM	–	–	–	–
OC/C=C/c1ccc(O)c(O)c1	·	·	·	·	–	·
CCCc1cc(=O)[nH]c2nnc(SCC(=O)Nc3cccc(NC(C)=O)c3)n12	–	–	–	–	–	–
SMILES	PLK1 PBD block	JMJD2A Tudor inh	BAZ2B block	PI5P4K alpha inh	KAT2A inh	HP1b binding inh
CCCCCN(CCCCC)C(=O)[C@H](CCC(=O)O)NC(=O)[C@H](Cc1ccc(OP(=O)(O)O)cc1)NC(C)=O	·	·	·	·	–	·
O=S(=O)(Nc1ncccn1)c1ccc(NC(=S)Nc2ccccc2Cl)cc1	–	–	–	–	–	–
CN1C(=O)Cc2cc(S(=O)(=O)NCc3ccc(Cl)cc3)ccc21	·	–	–	·	–	–
COc1cc(/C=N/NC(=O)c2csc3c2CCCC3)ccc1OCCN1CCOCC1	–	–	?	–	–	–
Cc1ccc(-c2n[nH]c(=S)n2/N=C/c2cccs2)cc1	–	28µM	–	–	–	–
Cc1ccc(C(C)C)c(OCC(O)CN(C)Cc2ccccc2)c1 (centres undefined)	–	–	–	–	–	–
C=CCc1cc(OC)ccc1OCCOCCN1CCc2ccccc2C1	–	0.891µM	56.2µM	–	–	?
COc1cc(/C=N/n2c(=S)[nH]nc(C)c2=O)cc([N+](=O)[O-])c1O	–	?	–	-57	–	–
CCOc1cccc(CN2CCN(c3cccc(C(F)(F)F)c3)CC2)c1O	–	–	–	·	–	–
CCC(=O)OCC(=O)Nc1cc(C)c(C)cc1[N+](=O)[O-]	24µM	?	?	–	–	–
Oc1ccccc1C=NN1CCCCCC1	–	44.7µM	·	–	·	?
CC(/C=C1\N=C(SCc2ccccc2Cl)SC1=O)=C\c1ccccc1	27µM	56µM	?	?	–	?
CC(Sc1ccc2nnc(-c3ccc(F)cc3)n2n1)C(=O)O (centres undefined)	26.7µM	?	–	?	–	–
O=C1C=C(O)c2cccc(O)c2C1=O	–	?	?	?	?	–
C=CCOc1cccc(C2/C(=C(\O)c3ccc4c(c3)OCCO4)C(=O)C(=O)N2Cc2cccnc2)c1 (centres undefined)	–	?	50µM	–	–	–
Cn1c(=Nc2ccc(N3CCOCC3)cc2)ccc2ccccc21	–	–	?	–	–	–
OCCNc1ncnc2c1c(-c1ccccc1)c(-c1ccccc1)n2Cc1ccco1	–	56µM	50µM	–	–	–
O=S(=O)(c1ccc(S(=O)(=O)N2CCN(C3CCCCC3)CC2)cc1)N1CCCCCC1	–	–	–	·	–	–
O=C1CCCCc2cc(O)c(O)cc21	?	·	·	–	·	·
O=C(CCl)NC1(C(=O)O)CCCC1	–	·	·	–	·	·
O=S1(=O)C[C@@H](N2CCC[C@@H]2CO)[C@H](COCc2ccccc2)N1	–	·	·	–	·	·
O=C(O)Cc1ccc(C(=O)c2ccc(Cl)cc2)s1	–	–	–	–	–	–
CC(C)N=c1scc(-c2ccco2)n1/N=C/c1ccc(O)c(O)c1	–	40µM	32µM	–	?	?
